# Experimental data taken from article PMC5540273 (PLoS ONE, 2017).
# Experiments:
# Details in all cases: concentration: 1 μM, replicates: in singlicate; n = 1
# [1] = tested on: T1, JNK2
# T1 construct: gene MAPK9
# [2] = tested on: T2, JNK3
# T2 construct: gene MAPK10
# [3] = tested on: KIT-autoinhibited
# [4] = tested on: KIT
# [5] = tested on: LATS1
# [6] = tested on: LATS2
# [7] = tested on: LCK
# [8] = tested on: LIMK1
# [9] = tested on: LIMK2
# [10] = tested on: T3, LKB1
# T3 construct: gene STK11
# [11] = tested on: T4, LOK
# T4 construct: gene STK10
# [12] = tested on: LRRK2
# [13] = tested on: LTK
# [14] = tested on: LYN
# [15] = tested on: T5, LZK
# T5 construct: gene MAP3K13
# [16] = tested on: MAK
# [17] = tested on: MAP3K15
# [18] = tested on: MAP3K1
# [19] = tested on: MAP3K2
# [20] = tested on: MAP3K3
# 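Further: KINOMEscan kinase panel screen.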
Structure (SMILES),%Inh [1] [%],%Inh [2] [%],%Inh [3] [%],%Inh [4] [%],%Inh [5] [%],%Inh [6] [%],%Inh [7] [%],%Inh [8] [%],%Inh [9] [%],%Inh [10] [%],%Inh [11] [%],%Inh [12] [%],%Inh [13] [%],%Inh [14] [%],%Inh [15] [%],%Inh [16] [%],%Inh [17] [%],%Inh [18] [%],%Inh [19] [%],%Inh [20] [%]
Nc1nccc2scc(-c3ccc4c(c3)CCN4C(=O)Cc3ccccc3)c12 [GSK2576924],10,0,5,74,0,0,11,3,14,9,21,0,69,0,1,23,9,0,12,0
COc1ccc(-c2cc3c(C)nc(N)nc3n([C@H]3CC[C@H](O)CC3)c2=O)cn1,0,0,0,0,0,7,0,0,0,0,0,0,0,0,0,0,0,0,0,0
C[C@@H]1CC[C@H](C(=O)NC2CCCCC2)CN1c1cc(-c2ccc3c(N)n[nH]c3c2)nc(N)n1 [GSK2291363],30,10,10,27,0,72,24,0,11,23,0,0,0,0,0,25,0,21,20,0
COC(=O)c1c(-c2ccccc2)c2cc(Br)ccc2c(=O)n1Cc1ccc(NC(=O)CCC(=O)O)cc1,99.1,99.3,1,38,27,17,0,0,0,6,20,4,3,8,4,8,18,12,0,18
CN1C(=O)C(Nc2ccccc2)=C(c2ccccc2)C1=O [SB-300079],0,0,17,0,0,0,0,0,0,13,0,0,0,0,0,0,0,0,21,0
Cl.NS(=O)(=O)c1cccc(Nc2cc(-c3ccc(F)cc3)n[nH]2)c1 [GW824645],1,0,35,90,0,0,0,0,0,25,0,0,0,0,0,0,1,0,22,0
O=c1cc(N2CCOCC2)nc2n(Cc3ccc(F)c(Cl)c3)ccn12 [GSK2297099],8,5,0,9,4,0,0,7,6,0,0,0,0,2,0,28,0,4,10,0
COc1cc(Nc2ccnc3ccc(C(F)(F)F)cc23)cc(OC)c1OC [GW577382],48,29,0,19,0,0,68,18,0,0,18,27,0,25,30,12,3,4,0,0
Cc1ccc(-c2ccc3c(ccc4sc5c(c43)NC[C@@H](C)N=C5N(C)C)n2)cn1,0,0,0,0,0,18,0,0,0,0,0,0,0,0,0,17,0,0,0,0
COc1cc2nccc(Nc3ccc(OCc4ccc(NC(C)=O)cc4)cc3)c2cc1OC.Cl [GW440135],0,0,12,100,0,0,22,0,0,0,0,0,0,23,24,0,0,0,18,0
COc1ccc(-n2cnc3c(N)ncnc32)cc1 [SKF-97236],0,0,2,94.2,25,34,31,2,0,0,0,17,20,0,0,0,13,9,8,8
COc1cc(Nc2nccc(N3CCC(NC(=O)C(C)c4ccc(Cl)cc4)C3)n2)cc(OC)c1OC (stereo not drawn) [GSK1379757],6,0,0,2,0,1,8,1,22,7,0,0,28,0,0,17,0,1,0,0
